Laboratory results taken from PubChem BioAssay.
Unmarked numbers belong to inactive results.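 The calls were made as follows: active = z-score of at least 1.8 in each of two replicates, scored against plate mean and spread of sample wells; inactive = the rest.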

Test: viability rescue of complex I mutant cybrids, primary screen, cell-based, galactose medium, ATP luminescence (AID 1645843);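 also: positive z means more ATP and so rescue of galactose-driven cybrid death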
Details: complex I mutant cybrid cells, 72 h, stronger effect = higher value

Row | SMILES | z-score
1 | c1ccc(-n2cc(-c3ccnc(NCc4cnc5ccccn45)n3)cn2)cc1 | -1.09
2 | OCC1CCCN(C2CCN(c3ncnc4sccc34)CC2)C1 (configuration not stated) | 1
3 | O=C1CN(c2ncnc3nc[nH]c23)CCN1C1CCCCC1 | 1.14
4 | Cc1nnc(NC(=O)N(C)CC2COc3ccccc3O2)s1 (configuration not stated) | 0.025
5 | CCn1ncc2[nH]c(-c3ccc(-c4ccccn4)cc3)nc21 | -1.15
6 | CCc1n[nH]c2c1CN(C(=O)c1cc(C)nc3ccc(F)cc13)CC2 | -0.42
7 | CC(CCCC(C)(C)O)CCNCC1(c2ccccc2)CCOCC1 (configuration not stated) | -0.5
